Reference: PubChem BioAssay AID463173 (ICCB-Longwood Screening Facility, Harvard Medical School, 2010)
Among all 52,000 compounds or so, about 4,300 (8.3%) were called active. Rule as the data show it: active = survival mostly below about 52% (no sharp cut-off); inactive = mostly above about 56%. Shown is part of a subset that was picked to be rich in actives.

tested on: DeltatarO mutant; test: S. aureus survival, RN4220 and DeltatarO strains – OD600, teichoic acid synthesis inhibitors, primary screen (AID 463173); settings: S. aureus RN4220 wild type/DeltatarO growth, OD600, 18 h, active compounds read low, screened at 18.75 µg/mL (by protocol)

Compound | survival
COC(=O)c1ccccc1NC(=O)c1cnc2c(-c3cccc(C)c3)c(C)nn2c1C | 128% (inactive)
O=S(=O)(c1ccccc1)c1nc(-c2ccccc2F)oc1N1CCOCC1 | 71% (inactive)
O=C(CCS(=O)(=O)c1ccc(Br)s1)Nc1cc(C(F)(F)F)cc(C(F)(F)F)c1 | 42% (active)
CCC(Sc1nnc(C)n2c1cc1occc12)C(=O)Nc1ccccc1OC (stereo not given) | 77% (inactive)
O=C(c1cc2ccccc2oc1=O)N(Cc1ccc(F)cc1)Cc1ccco1 | 41% (active)
COC(=O)c1cc2oc(C)cc2n1CC(=O)Nc1ccc(OC)c(OC)c1 | 131% (inactive)
COc1cc(NC(=O)Cc2noc3ccccc23)cc(OC)c1OC | 57% (inactive)
Cc1ccc(C(=O)Nc2ccc(C(=O)OCc3cc(=O)n4ccsc4n3)cc2)cc1 | 72% (inactive)
Cn1c(NCCN)nc2c1c(=O)n(Cc1ccccc1)c(=O)n2C | 50% (inactive)
CCSc1nc(-c2ccccc2)nc2c1Cc1c(CO)cnc(C)c1O2 | 93% (inactive)
COc1ccc(OC)c(CCNC(=O)c2cnn(-c3ccccc3)c2C2CCN(C(=O)OC(C)(C)C)CC2)c1 | 73% (inactive)
COC(=O)c1cc(S(=O)(=O)NCC2CCN(Cc3cccc(F)c3)CC2)cn1C | 122% (inactive)
CCC(=O)Nc1ccccc1-c1nc2ccccc2n(CC(=O)Nc2ccc(C)c(C)c2)c1=O | 47% (inactive)
Cc1c(Cl)cccc1Nc1nn2c(=O)c3ccc(C(=O)N(C)Cc4ccccc4)cc3nc2s1 | 81% (inactive)
CCN(Cc1ccccc1)C(=O)CN1C(=O)COc2ccc(S(=O)(=O)N3CCCCCC3)cc21 | 95% (inactive)
CCN(Cc1nc(-c2cccc(C)c2)no1)S(=O)(=O)c1ccc(C)cc1 | 43% (active)
CC(C)NC(=O)CSc1nnc(Cc2ccccc2)n1Cc1ccco1 | 40% (active)
COc1ccc(CNC(=O)c2cc3c(=O)[nH]c4ccc(C)cc4c3s2)c(OC)c1 | 44% (active)
Cc1ccc(S(=O)(=O)NCCc2nnc3ccc(SCc4ccccc4F)nn23)cc1 | 76% (inactive)
CC(=O)Nc1nonc1-c1nnc(SCC(=O)Nc2cc(C)cc(C)c2)n1C | 52% (inactive)
COc1ccc(NC(=O)Cc2noc3ccc(C)cc23)cc1Cl | 56% (active)
COc1ccc(CCNC(=O)C2CCCN(c3nc4c(C)cc(C)cc4s3)C2)cc1OC (stereo not given) | 81% (inactive)
CCc1c(C)c2ccc(O)c(CN3CCN(c4ccc(F)cc4)CC3)c2oc1=O | 55% (inactive)
COc1ccc(-c2cc(C(F)(F)F)n3nc(C(=O)Nc4ccccc4SC)cc3n2)cc1OC | 148% (inactive)

Compound | survival
CCCCSc1nc(O)c(CCC(C)C)c(=O)[nH]1 | 60% (inactive)
COc1ccc(-c2ccc(=O)n(CC(=O)NCCc3ccccc3)n2)cc1 | 70% (inactive)
Cc1cc(-c2ccc(C)c(S(=O)(=O)NCc3cccs3)c2)on1 | 72% (inactive)
Cc1noc(C)c1S(=O)(=O)Nc1ccc(C(=O)Nc2ccc(C(C)C)cc2)cc1 | 52% (active)
C/C(Cc1nc2ccccc2[nH]1)=N/Nc1ccccc1 | 2% (active)
Cc1oc(-c2cccc(Cl)c2)nc1CN1CCCC(C(=O)NCc2ccc(F)cc2)C1 (stereo not given) | 52% (inactive)
Cc1cccc(-n2c(SCC(N)=O)nc3ccccc3c2=O)c1 | 90% (inactive)
CCc1ccc(OCCn2c(C3CC(=O)N(Cc4ccc(F)cc4)C3)nc3ccccc32)cc1 (stereo not given) | 3% (active)
Cc1ccc(/C=C/c2onc(C)c2S(=O)(=O)N2CCC(C(=O)NCc3ccco3)CC2)cc1 | 74% (inactive)
Cc1ccc(OCCn2cc(C(=O)c3ccco3)c3ccccc32)cc1C | 27% (active)
O=C(CSc1nc2c([nH]c3ccccc32)c(=O)n1-c1ccc(Cl)cc1)NC1CCCCC1 | 87% (inactive)
CCCNC(=O)CSc1c2c(nc3ccc(Cl)cc13)CCCC2 | 62% (inactive)
CCOc1ccccc1NC(=O)c1cnn2c(C(F)F)cc(-c3ccccc3)nc12 | 58% (active)
Cc1cc(C)c2nc(NC(=O)c3ccc(S(=O)(=O)N4CCc5ccccc54)cc3)sc2c1 | 83% (inactive)
O=C(Cn1ncc2c3ccccc3n(Cc3ccccc3)c2c1=O)NCc1ccccc1 | 93% (inactive)
COc1ccc(NC(=O)Cn2c(=O)oc3cc(S(=O)(=O)N4CCCCC4C)ccc32)cc1 (stereo not given) | 47% (active)
c1ccc(Cn2ncc3c(N4CCCCC4)ncnc32)cc1 | 77% (inactive)
Cc1cc(=O)n2nc(N3CCC(C(=O)NCCCOC(C)C)CC3)sc2n1 | 100% (inactive)
CCn1c(C)c(C2N3CC4(C)CN2CC(CC)(C3)C4=O)c2ccccc21 (stereo not given) | 108% (inactive)
Cc1ccccc1OCCCCn1nnc2sc3c(c2c1=O)CCC(C)C3 (stereo not given) | 65% (inactive)
Cc1ccc2[nH]c3c(=O)n(CC(=O)NC(C)C)ncc3c2c1 | 6% (active)
COc1ccc(CNC(=O)CN(c2cc(C)cc(C)c2)S(=O)(=O)c2c(C)[nH]c(=O)[nH]c2=O)cc1 | 86% (inactive)
COc1ccc(CCNC(=O)CSc2ncc3c(n2)-c2cc(Cl)ccc2N(Cc2ccccc2)S3(=O)=O)cc1OC | 87% (inactive)
Cc1ccc(NC(=O)CSc2nc3ccc(NC(=O)CCc4ccccc4)cc3s2)cc1 | 90% (inactive)

Compound | survival
COc1ccccc1CNC(=O)c1cn(C)c2ccc(S(=O)(=O)N3CCC(C)CC3)cc2c1=O | 92% (inactive)
CC(=O)c1ccc(N2C(=O)N(CC(=O)c3ccc(F)cc3)c3ccccc3S2(=O)=O)cc1 | 102% (inactive)
COc1ccc(N(CC(=O)Nc2cccc(Cl)c2C)S(=O)(=O)c2c(C)nn(C)c2C)cc1 | 62% (inactive)
COc1ccc(OC)c(NC(=O)c2ccccc2)c1 | 105% (inactive)
COc1cccc2cc(-c3csc(-c4ccc(Cl)cc4)n3)c(=O)oc12 | 99% (inactive)
CCc1nnc(NC(=O)c2nc(S(C)(=O)=O)ncc2Cl)s1 | 66% (inactive)
Cc1cccc(N2CCN(C(=O)c3cccn4c(=O)c5cc(Cl)ccc5nc34)CC2C)c1 (stereo not given) | 66% (inactive)
CCn1cc(C(=O)OCC(=O)Nc2cc(Cl)ccc2C)c(=O)c2ccc(C)nc21 | 74% (inactive)
CCN1CCc2nc3sc(C(=O)Nc4cccc(Cl)c4C)c(N)c3cc2C1 | 125% (inactive)
COc1cc(NC(=O)CC(C)S(=O)(=O)c2ccc3c(c2)CCN3C(C)=O)cc(OC)c1OC (stereo not given) | 92% (inactive)
CC(=O)c1ccc(S(=O)(=O)Nc2ccc(-c3cn4c(C)csc4n3)cc2)cc1 | -5% (active)
COc1cccc2c(=O)cc(C)[nH]c12 | 88% (inactive)
C=CCc1ccccc1OCCSc1nc(-c2ccc(C(C)(C)C)cc2)nc2cc(=O)[nH]n12 | 32% (active)
Cc1ccc(C(=O)c2oc3ccccc3c2NC(=O)COc2ccccc2Cl)cc1 | 123% (inactive)
Cc1cccc(NC(=O)CSc2nnc3[nH]c(=O)cc(-c4ccccc4)n23)c1C | 116% (inactive)
Cc1cc2oc(C(=O)Nc3sc4c(c3C(=O)NCc3ccccc3)CCCC4)cc(=O)c2cc1C | 39% (active)
Cc1ccc2c(c1)N(C(=O)NCc1ccccc1)CCO2 | 79% (inactive)
COc1ccc(C2C(=O)N(C3CCC(C)CC3)CC(=O)N2Cc2ccc(C)cc2)cc1OC (stereo not given) | 86% (inactive)
Cc1ccc(CCNC(=O)c2cc(-c3ccc(Cl)cc3)n[nH]2)cc1 | 69% (inactive)
CCCNC(=O)c1cc2nc(-c3ccc(Br)cc3)cc(C(F)(F)F)n2n1 | 51% (active)
Cc1ccc(C2=NN(CC(=O)NCCN(CC(C)C)CC(C)C)C(=O)CC2)cc1 | 131% (inactive)
Cc1cc(C)cc(S(=O)(=O)Nc2cccc(-c3ccc(N4CCOCC4)nn3)c2)c1 | 86% (inactive)
COc1ccc(NC(=O)c2c(C)oc3ccc(O)c(CN4CCC(C)CC4)c23)cc1Cl | 55% (active)
CCN(c1ccccc1)S(=O)(=O)c1nnc(NC(=O)COc2cccc(C)c2)s1 | 107% (inactive)

Compound | survival
COc1ccccc1N1CCN(C(=O)c2cc3c(s2)-c2ccccc2OC3)CC1 | 88% (inactive)
CC(=O)Nc1c(C)nn(-c2ccccc2)c1N1CCC(C(=O)Nc2cc(F)ccc2F)CC1 | 79% (inactive)
C=CCn1c(SC(C)C)nc2sc3c(c2c1=O)CCCC3 | 71% (inactive)
Cc1cc(N2CCN(C)CC2)nc2ccc(NC(=O)c3ccc(C(C)(C)C)cc3)cc12 | -3% (active)
Cc1oc(-c2ccc(Cl)cc2)nc1CN1CCCC(C(=O)NCCc2ccc(Cl)cc2)C1 (stereo not given) | 54% (inactive)
COc1ccc(NC(=O)c2c(C)oc3ccc(O)c(CN4CCC(C)CC4)c23)cc1 | 57% (inactive)
Cc1ccc(-n2nc(C)c3c(C(=O)NCCc4ccccc4)cc(C)nc32)cc1 | 70% (inactive)
COc1cccc(OCc2cc(=O)n3c(-c4ccccc4)csc3n2)c1 | 74% (inactive)
Cc1ccc(C)c(N2CCN(C(=O)c3cc4c(=O)n(Cc5ccccc5)ccc4nc3C)CC2)c1 | 78% (inactive)
CC(C)c1ccc(NC(=O)C2CCCN(S(=O)(=O)c3cccc4cccnc34)C2)cc1 (stereo not given) | 71% (inactive)
Cc1c(Cl)cccc1NC(=O)Nc1nnc(N2CCCCCC2)s1 | 84% (inactive)
CCOC(=O)Cn1c(=O)n(CC2CCCO2)c2nc(-c3ccc(C)cc3)nc(C(N)=O)c21 (stereo not given) | 67% (inactive)
CC(=O)N1CCc2c(sc3nc(SCC(C)C)n(-c4ccc(C)c(Cl)c4)c(=O)c23)C1 | 45% (active)
COc1ccccc1NC(=O)C1=C(C)Nc2ncnn2C1c1ccccn1 (stereo not given) | 52% (inactive)
COc1ccc(NC(=O)c2c(NCc3cccc(OC)c3)sc3c2CCCC3)cc1 | 86% (inactive)
Cc1cc(C)nc(N2CCCC(C)C2)n1 (stereo not given) | 87% (inactive)
Cn1nc(C(=O)N2CCN(c3ccccc3)CC2)c2c1-c1ccccc1SC2 | 80% (inactive)
Cc1ccc(Cl)c2c1N[C@@H](c1ccc(C(=O)O)cc1)[C@H]1CC=C[C@@H]21 | -10% (active)
COc1ccccc1CNc1ccc(-c2nc(-c3cccnc3)no2)cc1[N+](=O)[O-] | 78% (inactive)
COc1ccc(C)cc1NC(=O)c1cn(C)c(=O)c2cc(OC)c(OC)cc12 | 72% (inactive)
Cc1ccccc1Nc1c(-c2ccc(O)cc2)nc2c(C)cccn12 | 72% (inactive)
COc1ccc(N(CC(=O)Nc2cc(Cl)ccc2C)S(=O)(=O)c2c(C)noc2C)cc1 | 51% (inactive)
CCc1nc2c(cnn2-c2ccc(C)cc2)c(=O)n1-c1ccc(C)cc1 | 47% (inactive)
